Paper PMC10812921, “Transcriptional Coactivator BOB1 (OBF1, OCA-B) Modulates the Specificity of DNA Recognition by the POU-Domain Factors OCT1 and OCT2 in a Monomeric Configuration”

Experiments:
[1] = molecular target: POU1 (OCT1 POU domain) (human, UniProt P14859 260-458); test: EMSA-SELEX-seq; no BOB1; 20 mM Tris-HCl pH 7.6, 140 mM NaCl, 10% glycerol, 0.5 mM EDTA, 0.05% Triton X-100, 0.1 mg/mL BSA, 0.1 mg/mL poly(dI-dC), 5 mM DTT, room temperature, 20 min; high values mean tight binding; details: protein: recombinant; dsDNA, one strand shown
Procedure, shortened: (§1)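 After expression in E. coli BL21, tagged POU-domain proteins were purified under denaturing conditions and then renatured. Each binding reaction held 30 ng protein and 300 ng of a PCR-amplified double-stranded random 35-nt library in 20 μL Tris–HCl pH 7.6 binding buffer, with or without 28 ng coactivator protein, for 20 min at RT. Bands holding complexes were cut from native 6% PAGE, eluted and PCR-amplified across four rounds, and the output was Illumina-sequenced. The value given for binding preference is the share, in percent, of sequenced 8-mers fitting a motif pattern.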

[2] = molecular target: T1, POU2 (OCT2 POU domain) (human, UniProt P09086 175-386); test: as above; details: protein: recombinant; dsDNA, one strand shown
T1 sequence: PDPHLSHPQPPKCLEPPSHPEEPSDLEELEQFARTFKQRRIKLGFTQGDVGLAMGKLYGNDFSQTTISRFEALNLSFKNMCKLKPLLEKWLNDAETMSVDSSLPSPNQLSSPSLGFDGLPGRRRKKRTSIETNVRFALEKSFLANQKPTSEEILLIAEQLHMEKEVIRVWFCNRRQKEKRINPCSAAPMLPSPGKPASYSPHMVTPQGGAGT
Procedure, shortened: as §1

[3] = molecular target: POU1 (OCT1 POU domain);BOB1 (OBF1, OCA-B) (human;human, UniProt P14859;Q16633 260-458;1-256, |); test: EMSA-SELEX-seq; with BOB1 (ternary complex band); 20 mM Tris-HCl pH 7.6, 140 mM NaCl, 10% glycerol, 0.5 mM EDTA, 0.05% Triton X-100, 0.1 mg/mL BSA, 0.1 mg/mL poly(dI-dC), 5 mM DTT, room temperature, 20 min; high values mean tight binding; details: protein: recombinant;recombinant; copies: 1;1; dsDNA, one strand shown
Procedure, shortened: as §1

[4] = molecular target: T2, POU2 (OCT2 POU domain);BOB1 (OBF1, OCA-B) (human;human, UniProt P09086;Q16633 175-386;1-256, |); test: as above; details: protein: recombinant;recombinant; copies: 1;1; dsDNA, one strand shown
T2 sequence 1: T1 sequence
T2 sequence 2: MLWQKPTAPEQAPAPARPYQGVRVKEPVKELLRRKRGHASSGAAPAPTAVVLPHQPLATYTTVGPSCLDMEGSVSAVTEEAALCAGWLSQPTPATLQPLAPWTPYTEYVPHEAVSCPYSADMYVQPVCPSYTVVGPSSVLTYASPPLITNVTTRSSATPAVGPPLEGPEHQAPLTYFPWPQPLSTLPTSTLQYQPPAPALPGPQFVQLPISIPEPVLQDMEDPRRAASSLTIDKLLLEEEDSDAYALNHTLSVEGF
Procedure, shortened: as §1

POU1 (OCT1 POU domain), sequence (P14859 260-458): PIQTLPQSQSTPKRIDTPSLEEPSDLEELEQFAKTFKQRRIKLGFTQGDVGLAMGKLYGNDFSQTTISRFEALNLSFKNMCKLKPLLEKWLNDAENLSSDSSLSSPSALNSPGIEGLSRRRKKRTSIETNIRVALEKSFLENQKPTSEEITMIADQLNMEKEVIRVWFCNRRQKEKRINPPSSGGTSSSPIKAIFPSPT

## AACTCAAG
[1]
  binding signal: 0.0194 % of ANNNNAAN 8-mers
[2]
  binding signal: 0.0219 % of ANNNNAAN 8-mers
[3]
  binding signal: 0.0164 % of ANNNNAAN 8-mers
[4]
  binding signal: 0.0289 % of ANNNNAAN 8-mers

## ACCATAAC
[1]
  binding signal: 0.032 % of ANNNNAAN 8-mers
[2]
  binding signal: 0.0213 % of ANNNNAAN 8-mers
[3]
  binding signal: 0.014 % of ANNNNAAN 8-mers
[4]
  binding signal: 0.0198 % of ANNNNAAN 8-mers

## AATGTAAG
[1]
  binding signal: 0.104 % of ANNNNAAN 8-mers
[2]
  binding signal: 0.106 % of ANNNNAAN 8-mers
[3]
  binding signal: 0.089 % of ANNNNAAN 8-mers
[4]
  binding signal: 0.0958 % of ANNNNAAN 8-mers

## ACATTAAC
[1]
  binding signal: 0.0984 % of ANNNNAAN 8-mers
[2]
  binding signal: 0.115 % of ANNNNAAN 8-mers
[3]
  binding signal: 0.0402 % of ANNNNAAN 8-mers
[4]
  binding signal: 0.0363 % of ANNNNAAN 8-mers

## ACCTGAAG
[1]
  binding signal: 0.0137 % of ANNNNAAN 8-mers
[2]
  binding signal: 0.0161 % of ANNNNAAN 8-mers
[3]
  binding signal: 0.0164 % of ANNNNAAN 8-mers
[4]
  binding signal: 0.0206 % of ANNNNAAN 8-mers

## ATCTGAAA
[1]
  binding signal: 0.0374 % of ANNNNAAN 8-mers
[2]
  binding signal: 0.046 % of ANNNNAAN 8-mers
[3]
  binding signal: 0.0472 % of ANNNNAAN 8-mers
[4]
  binding signal: 0.0545 % of ANNNNAAN 8-mers

## ATTTAAAG
[1]
  binding signal: 0.183 % of ANNNNAAN 8-mers
[2]
  binding signal: 0.185 % of ANNNNAAN 8-mers
[3]
  binding signal: 0.152 % of ANNNNAAN 8-mers
[4]
  binding signal: 0.0759 % of ANNNNAAN 8-mers

## AAGATAAG
[1]
  binding signal: 0.045 % of ANNNNAAN 8-mers
[2]
  binding signal: 0.0593 % of ANNNNAAN 8-mers
[3]
  binding signal: 0.046 % of ANNNNAAN 8-mers
[4]
  binding signal: 0.0429 % of ANNNNAAN 8-mers

## ATAGGAAT
[1]
  binding signal: 0.098 % of ANNNNAAN 8-mers
[2]
  binding signal: 0.132 % of ANNNNAAN 8-mers
[3]
  binding signal: 0.0898 % of ANNNNAAN 8-mers
[4]
  binding signal: 0.106 % of ANNNNAAN 8-mers

## ACGTGAAG
[1]
  binding signal: 0.0259 % of ANNNNAAN 8-mers
[2]
  binding signal: 0.0282 % of ANNNNAAN 8-mers
[3]
  binding signal: 0.0258 % of ANNNNAAN 8-mers
[4]
  binding signal: 0.0305 % of ANNNNAAN 8-mers

## AACCAAAT
[1]
  binding signal: 0.166 % of ANNNNAAN 8-mers
[2]
  binding signal: 0.121 % of ANNNNAAN 8-mers
[3]
  binding signal: 0.257 % of ANNNNAAN 8-mers
[4]
  binding signal: 0.18 % of ANNNNAAN 8-mers

## AATGTAAC
[1]
  binding signal: 0.0591 % of ANNNNAAN 8-mers
[2]
  binding signal: 0.0639 % of ANNNNAAN 8-mers
[3]
  binding signal: 0.046 % of ANNNNAAN 8-mers
[4]
  binding signal: 0.0545 % of ANNNNAAN 8-mers

## AAATAAAG
[1]
  binding signal: 0.156 % of ANNNNAAN 8-mers
[2]
  binding signal: 0.151 % of ANNNNAAN 8-mers
[3]
  binding signal: 0.168 % of ANNNNAAN 8-mers
[4]
  binding signal: 0.171 % of ANNNNAAN 8-mers

## AGCGCAAA
[1]
  binding signal: 0.0263 % of ANNNNAAN 8-mers
[2]
  binding signal: 0.0305 % of ANNNNAAN 8-mers
[3]
  binding signal: 0.0324 % of ANNNNAAN 8-mers
[4]
  binding signal: 0.0215 % of ANNNNAAN 8-mers

## AGATGAAC
[1]
  binding signal: 0.0286 % of ANNNNAAN 8-mers
[2]
  binding signal: 0.0363 % of ANNNNAAN 8-mers
[3]
  binding signal: 0.0207 % of ANNNNAAN 8-mers
[4]
  binding signal: 0.0256 % of ANNNNAAN 8-mers

## ACAGGAAG
[1]
  binding signal: 0.0343 % of ANNNNAAN 8-mers
[2]
  binding signal: 0.038 % of ANNNNAAN 8-mers
[3]
  binding signal: 0.0332 % of ANNNNAAN 8-mers
[4]
  binding signal: 0.0396 % of ANNNNAAN 8-mers

## AGTTCAAC
[1]
  binding signal: 0.0229 % of ANNNNAAN 8-mers
[2]
  binding signal: 0.0173 % of ANNNNAAN 8-mers
[3]
  binding signal: 0.0246 % of ANNNNAAN 8-mers
[4]
  binding signal: 0.0173 % of ANNNNAAN 8-mers

## ACTCTAAT
[1]
  binding signal: 0.0488 % of ANNNNAAN 8-mers
[2]
  binding signal: 0.0604 % of ANNNNAAN 8-mers
[3]
  binding signal: 0.0316 % of ANNNNAAN 8-mers
[4]
  binding signal: 0.0405 % of ANNNNAAN 8-mers

## AACCTAAG
[1]
  binding signal: 0.0256 % of ANNNNAAN 8-mers
[2]
  binding signal: 0.0213 % of ANNNNAAN 8-mers
[3]
  binding signal: 0.018 % of ANNNNAAN 8-mers
[4]
  binding signal: 0.0173 % of ANNNNAAN 8-mers

## AGATCAAG
[1]
  binding signal: 0.0305 % of ANNNNAAN 8-mers
[2]
  binding signal: 0.0397 % of ANNNNAAN 8-mers
[3]
  binding signal: 0.0273 % of ANNNNAAN 8-mers
[4]
  binding signal: 0.0272 % of ANNNNAAN 8-mers

## AGGTTAAG
[1]
  binding signal: 0.0522 % of ANNNNAAN 8-mers
[2]
  binding signal: 0.0639 % of ANNNNAAN 8-mers
[3]
  binding signal: 0.0542 % of ANNNNAAN 8-mers
[4]
  binding signal: 0.052 % of ANNNNAAN 8-mers

## AGGAGAAT
[1]
  binding signal: 0.0789 % of ANNNNAAN 8-mers
[2]
  binding signal: 0.0771 % of ANNNNAAN 8-mers
[3]
  binding signal: 0.0624 % of ANNNNAAN 8-mers
[4]
  binding signal: 0.0702 % of ANNNNAAN 8-mers

## AACGAAAG
[1]
  binding signal: 0.0313 % of ANNNNAAN 8-mers
[2]
  binding signal: 0.0328 % of ANNNNAAN 8-mers
[3]
  binding signal: 0.0328 % of ANNNNAAN 8-mers
[4]
  binding signal: 0.0264 % of ANNNNAAN 8-mers

## ATCCCAAT
[1]
  binding signal: 0.0317 % of ANNNNAAN 8-mers
[2]
  binding signal: 0.038 % of ANNNNAAN 8-mers
[3]
  binding signal: 0.025 % of ANNNNAAN 8-mers
[4]
  binding signal: 0.033 % of ANNNNAAN 8-mers

## AGGGTAAA
[1]
  binding signal: 0.0706 % of ANNNNAAN 8-mers
[2]
  binding signal: 0.0857 % of ANNNNAAN 8-mers
[3]
  binding signal: 0.0679 % of ANNNNAAN 8-mers
[4]
  binding signal: 0.0966 % of ANNNNAAN 8-mers

## ACTGTAAC
[1]
  binding signal: 0.0175 % of ANNNNAAN 8-mers
[2]
  binding signal: 0.0224 % of ANNNNAAN 8-mers
[3]
  binding signal: 0.0203 % of ANNNNAAN 8-mers
[4]
  binding signal: 0.0165 % of ANNNNAAN 8-mers

## AGCAGAAC
[1]
  binding signal: 0.0179 % of ANNNNAAN 8-mers
[2]
  binding signal: 0.0299 % of ANNNNAAN 8-mers
[3]
  binding signal: 0.0211 % of ANNNNAAN 8-mers
[4]
  binding signal: 0.014 % of ANNNNAAN 8-mers

## AGGCTAAG
[1]
  binding signal: 0.0362 % of ANNNNAAN 8-mers
[2]
  binding signal: 0.0414 % of ANNNNAAN 8-mers
[3]
  binding signal: 0.0312 % of ANNNNAAN 8-mers
[4]
  binding signal: 0.0446 % of ANNNNAAN 8-mers

## AGCTTAAT
[1]
  binding signal: 0.0645 % of ANNNNAAN 8-mers
[2]
  binding signal: 0.0972 % of ANNNNAAN 8-mers
[3]
  binding signal: 0.0449 % of ANNNNAAN 8-mers
[4]
  binding signal: 0.0578 % of ANNNNAAN 8-mers

## AAGGGAAC
[1]
  binding signal: 0.0389 % of ANNNNAAN 8-mers
[2]
  binding signal: 0.0506 % of ANNNNAAN 8-mers
[3]
  binding signal: 0.0363 % of ANNNNAAN 8-mers
[4]
  binding signal: 0.0305 % of ANNNNAAN 8-mers

## ATGGTAAC
[1]
  binding signal: 0.0454 % of ANNNNAAN 8-mers
[2]
  binding signal: 0.0621 % of ANNNNAAN 8-mers
[3]
  binding signal: 0.0316 % of ANNNNAAN 8-mers
[4]
  binding signal: 0.0429 % of ANNNNAAN 8-mers

## AAGCGAAG
[1]
  binding signal: 0.0271 % of ANNNNAAN 8-mers
[2]
  binding signal: 0.027 % of ANNNNAAN 8-mers
[3]
  binding signal: 0.0238 % of ANNNNAAN 8-mers
[4]
  binding signal: 0.0231 % of ANNNNAAN 8-mers

## ATGTAAAC
[1]
  binding signal: 0.249 % of ANNNNAAN 8-mers
[2]
  binding signal: 0.196 % of ANNNNAAN 8-mers
[3]
  binding signal: 0.293 % of ANNNNAAN 8-mers
[4]
  binding signal: 0.227 % of ANNNNAAN 8-mers

## AATTGAAG
[1]
  binding signal: 0.069 % of ANNNNAAN 8-mers
[2]
  binding signal: 0.0725 % of ANNNNAAN 8-mers
[3]
  binding signal: 0.0624 % of ANNNNAAN 8-mers
[4]
  binding signal: 0.052 % of ANNNNAAN 8-mers
